# The entries come from a sample that favours the strongest signals as a whole.
# B1: SSR2 (Sclerotium rolfsii) (protein)
# chain: MVYKITVRVYQTNPDAFFHPVEKTVWKYANGGTWSITDDQHVLTMGGSGTSGTLRFHADNGESFTATFGVHNYKRWCDIVTNLAADETGMVINQQYYSQKNREEARERQLSNYQVKNAKGRNFQIVYTEAEGNDLHANLIIG
# Columns and labels:
# Test in all cases: glycan array binding signal (z-score within array); higher = stronger binding
# Conditions in all cases: glycan notation: IUPAC condensed, linker removed
# Glc(a1-4)Glc = target: Glc(a1-4)Glc
# Outline: (§1)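 Glycan array data came from 3228 arrays in the Consortium for Functional Glycomics database, and only arrays with an available protein sequence were kept. Glycan names were put into IUPAC-condensed notation, and columns mapping to the same glycan were averaged. The binding signal is a within-array Z-score, averaged across arrays of one protein sequence run at different concentrations or buffers and across linkers. A negative Z-score can be read as non-binding.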
# GlcA(b1-3)Gal = target: GlcA(b1-3)Gal
# Outline: as §1
# [1] = target: GlcNAc(a1-3)Gal(b1-4)GlcNAc
# Outline: as §1
# [2] = target: GlcNAc(a1-4)Gal(b1-4)GlcNAc(b1-3)Gal(b1-4)GlcNAc(b1-3)Gal(b1-4)GlcNAc
# Outline: as §1
# [3] = target: GlcNAc(a1-6)Gal(b1-4)GlcNAc
# Outline: as §1
# [4] = target: GlcNAc(b1-2)Man(a1-3)[GlcNAc(b1-2)Man(a1-6)]Man(b1-4)GlcNAc(b1-4)GlcNAc
# Outline: as §1
# [5] = target: GlcNAc(b1-2)Man(a1-3)[GlcNAc(b1-4)][GlcNAc(b1-2)Man(a1-6)]Man(b1-4)GlcNAc(b1-4)[Fuc(a1-6)]GlcNAc
# Outline: as §1
# [6] = target: GlcNAc(b1-2)[GlcNAc(b1-6)]Man(a1-6)[GlcNAc(b1-2)Man(a1-3)]Man(b1-4)GlcNAc(b1-4)GlcNAc
# Outline: as §1
# [7] = target: GlcNAc(b1-2)[GlcNAc(b1-6)]Man(a1-6)[GlcNAc(b1-2)Man(a1-3)]Man(b1-4)GlcNAc(b1-4)[Fuc(a1-6)]GlcNAc
# Outline: as §1
# [8] = target: GlcNAc(b1-3)Gal(b1-3)GalNAc
# Outline: as §1
# [9] = target: GlcNAc(b1-3)Gal(b1-4)GlcNAc(b1-3)Gal(b1-4)GlcNAc
# Outline: as §1
# [10] = target: GlcNAc(b1-3)Gal(b1-4)GlcNAc(b1-3)Gal(b1-4)GlcNAc(b1-3)Gal(b1-4)GlcNAc(b1-3)Gal(b1-4)GlcNAc(b1-2)[GlcNAc(b1-3)Gal(b1-4)GlcNAc(b1-3)Gal(b1-4)GlcNAc(b1-3)Gal(b1-4)GlcNAc(b1-3)Gal(b1-4)GlcNAc(b1-6)]Man(a1-6)[GlcNAc(b1-3)Gal(b1-4)GlcNAc(b1-3)Gal(b1-4)GlcNAc(b1-3)Gal(b1-4)GlcNAc(b1-3)Gal(b1-4)GlcNAc(b1-2)Man(a1-3)]Man(b1-4)GlcNAc(b1-4)[Fuc(a1-6)]GlcNAc
# Outline: as §1
# [11] = target: GlcNAc(b1-3)Gal(b1-4)GlcNAc(b1-3)[GlcNAc(b1-3)Gal(b1-4)GlcNAc(b1-3)]GalNAc
# Outline: as §1
# [12] = target: GlcNAc(b1-3)Gal(b1-4)GlcNAc(b1-6)[GlcNAc(b1-3)Gal(b1-3)]GalNAc
# Outline: as §1
# GlcNAc(b1-3)Man = target: GlcNAc(b1-3)Man
# Outline: as §1
# [13] = target: Man(a1-2)Man(a1-3)[Man(a1-6)]Man(a1-6)[Man(a1-2)Man(a1-3)]Man(b1-4)GlcNAc(b1-4)GlcNAc
# Outline: as §1
# [14] = target: Man(a1-2)Man(a1-6)[Man(a1-3)]Man(a1-6)[Man(a1-2)Man(a1-2)Man(a1-3)]Man
# Outline: as §1
# [15] = target: Man(a1-3)[Man(a1-6)]Man(a1-6)[Man(a1-2)Man(a1-3)]Man(b1-4)GlcNAc(b1-4)GlcNAc
# Outline: as §1
# [16] = target: Neu5Ac(a2-3)Gal(b1-3)GalNAc(b1-4)[Neu5Ac(a2-3)]Gal(b1-4)Glc
# Outline: as §1
# [17] = target: Neu5Ac(a2-3)Gal(b1-3)[Neu5Ac(a2-6)]GlcNAc(b1-3)[Fuc(a1-3)[Gal(b1-4)]GlcNAc(b1-6)]Gal(b1-4)Glc
# Outline: as §1
# [18] = target: Neu5Ac(a2-3)Gal(b1-4)GlcNAc(b1-2)Man(a1-3)[GlcNAc(b1-4)][Neu5Ac(a2-3)Gal(b1-4)GlcNAc(b1-2)Man(a1-6)]Man(b1-4)GlcNAc(b1-4)GlcNAc
# Outline: as §1
# [19] = target: Neu5Ac(a2-3)Gal(b1-4)GlcNAc(b1-3)Gal(b1-4)GlcNAc(b1-3)[Neu5Ac(a2-3)Gal(b1-4)GlcNAc(b1-3)Gal(b1-4)GlcNAc(b1-6)]GalNAc
# Outline: as §1
# [20] = target: Neu5Ac(a2-3)Gal(b1-4)GlcNAc(b1-3)Gal(b1-4)GlcNAc(b1-6)[Gal(b1-3)]GalNAc
# Outline: as §1
# [21] = target: Neu5Ac(a2-3)GalNAc(b1-4)GlcNAc
# Outline: as §1
# [22] = target: Neu5Ac(a2-6)Gal(b1-4)GlcNAc(b1-2)Man(a1-3)Man(b1-4)GlcNAc(b1-4)GlcNAc
# Outline: as §1
# [23] = target: Neu5Ac(a2-6)Gal(b1-4)GlcNAc(b1-3)Gal(b1-3)GlcNAc
# Outline: as §1
# [24] = target: Neu5Ac(a2-8)Neu5Ac(a2-3)Gal(b1-3)GalNAc(b1-4)[Neu5Ac(a2-3)]Gal(b1-4)Glc
# Outline: as §1
# [25] = target: Neu5Ac9Ac(a2-6)Gal(b1-4)GlcNAc
# Outline: as §1
# [26] = target: Neu5Gc(a2-3)Gal(b1-4)[Fuc(a1-3)]GlcNAc
# Outline: as §1
# [27] = target: Neu5Gc(a2-8)Neu5Gc(a2-6)Gal(b1-4)GlcNAc
# Outline: as §1
binder,measurement,setting,value
B1,glycan array binding signal (z-score),Glc(a1-4)Glc,-0.262
same,glycan array binding signal (z-score),GlcA(b1-3)Gal,-0.282
same,glycan array binding signal (z-score),[1],3.71
same,glycan array binding signal (z-score),[2],6.99
same,glycan array binding signal (z-score),[3],0.528
same,glycan array binding signal (z-score),[4],6.77
same,glycan array binding signal (z-score),[5],2.85
same,glycan array binding signal (z-score),[6],4.32
same,glycan array binding signal (z-score),[7],4.49
same,glycan array binding signal (z-score),[8],3.63
same,glycan array binding signal (z-score),[9],0.873
same,glycan array binding signal (z-score),[10],1.3
same,glycan array binding signal (z-score),[11],0.552
same,glycan array binding signal (z-score),[12],1.62
same,glycan array binding signal (z-score),GlcNAc(b1-3)Man,-0.149
same,glycan array binding signal (z-score),[13],-0.276
same,glycan array binding signal (z-score),[14],-0.303
same,glycan array binding signal (z-score),[15],-0.244
same,glycan array binding signal (z-score),[16],-0.28
same,glycan array binding signal (z-score),[17],-0.288
same,glycan array binding signal (z-score),[18],-0.284
same,glycan array binding signal (z-score),[19],-0.267
same,glycan array binding signal (z-score),[20],0.625
same,glycan array binding signal (z-score),[21],-0.279
same,glycan array binding signal (z-score),[22],-0.286
same,glycan array binding signal (z-score),[23],-0.286
same,glycan array binding signal (z-score),[24],-0.271
same,glycan array binding signal (z-score),[25],-0.291
same,glycan array binding signal (z-score),[26],-0.284
same,glycan array binding signal (z-score),[27],-0.286

# From the supplement of paper PMC8728848
